Results as given in the OligoGym collection.

The sequences below were run against SFTA2 (assay: pooled miR-30 sensor sort-seq; sequence = guide strand). Settings: shRNA.
Also: reference of the scale not given here.

Point of comparison: TGTCAGAAAAGACTCCTTCAGC, sensor-assay potency score (higher = more potent) -0.402. Against it:
- TTCAGTTGCAAAGTCATACCCG — higher, 0.378
- TTGAGATCTTGCATGGTGGAGG — higher, -0.323
- TTCCATGTGAGCTGCCAAGGAG — lower, -0.915
- ATGGTGTTGAGATCTTGCATGG — lower, -1.27

The sequences below were run against SGK1 in the same assay as above. Settings: shRNA.

Point of comparison: TACAATTTGTCAGCAGTCTGGA, sensor-assay potency score (higher = more potent) 0.173. Against it:
- TTTGCTGAGAAGGACTTGGTGG — lower, 0.0605
- TAAGTCTCTATAAACGATGTTC — lower, -0.772
- TACATTTCAGCTGTGTTTCGGC — higher, 0.293
- TTCTTCAACAGAACATTCCGCT — higher, 0.565
- TTCTGTAAAACTTTGACTGCAT — higher, 0.858
- TTATTAATGAGATCATCCCAGT — lower, -0.742
- TTTGACTGCATAGAACACTTCT — higher, 0.33
- TTTTAAGTCTCTATAAACGATG — lower, -1.25
- TTGCTAGAAGAACCTTTCCAAA — lower, -1.79
- TTTAGCATGAGGATTGGACGAC — lower, -0.303
- TTGTCGTACATTTCAGCTGTGT — lower, -0.298
